# Experimental data: ChEMBL document CHEMBL4513216, “Probing the Open Global Health Chemical Diversity Library for Multistage-Active Starting Points for Next-Generation Antimalarials” (ACS Infect Dis, 2020)
# The campaign covered roughly 68,000 compounds. About 2,700 (4%) showed an effect of 50% or more. This excerpt belongs to a sample that is enriched for strong results.
# Tested on: Plasmodium berghei
# Assay: Screen against P. berghei liver stage (PbLuc), transformed with Luciferase, at 2uM
# Format: functional, HepG2
# Settings: tested at 2 uM
row,SMILES,INHIBITION [%]
1,CC(=O)N1CCN(c2cc(CCNC(=O)C(C)C)nc(C3CC3)n2)CC1,27.39
2,c1ccc2sc(CN3CCOC(Cn4cncn4)C3)nc2c1 (stereo not drawn),5.72
3,COc1ccc2c(C)c(C(=O)NC3CCN(S(C)(=O)=O)CC3)oc2c1,11.9
4,Cc1ccc(S(=O)(=O)N2CCCCC(N3CCN(C)CC3)C2)cc1F (stereo not drawn),50.3
5,COc1cccc2c1OCC(C(=O)N(C)CCCc1cnn(C)c1)C2 (stereo not drawn),27.75
6,CCOCCCNc1ncc(-c2cccc(F)c2)c(-c2nccn2C)n1,55.72
7,COc1ncc(C2CC(=O)NCc3nc4ccccn4c32)cn1 (stereo not drawn),-36.24
8,CC(C)(C)c1nc(CN2CCCC2Cn2cncn2)no1 (stereo not drawn),45.83
9,Cn1ncc2c1NC(=O)CC2c1ccc(O)cc1 (stereo not drawn),16.01
10,COCCN(Cc1nc2c(cnn2C)c(=O)[nH]1)Cc1ccco1,-16.42
11,Cc1ccc(C(=O)Nc2ccc(OC3CCN(C)CC3)cc2)c(C)c1,55.84
12,O=C(N1CCCCC1)N1CCN(c2ccc(Cl)nn2)C(=O)C1,34.52
13,NC(=O)Nc1cccc(CNC(=O)CCCc2ccccc2)c1,3.01
14,COc1ccc(C2=CCN(C(=O)C3CCCN(C(N)=O)C3)CC2)cc1 (stereo not drawn),-11.91
15,O=C(C[C@@H]1COC[C@H]2CN(C(=O)c3cccnc3)C[C@@H]12)N1CCOCC1,22.89
16,O=C(CCS(=O)(=O)C1CCCC1)NCc1ccccc1Cn1cncn1,31.57
17,CCC1CN(C)c2ccccc2CN1C(=O)c1c[nH]c(=O)cc1C (stereo not drawn),42.8
18,Cc1ccc(S(=O)(=O)N[C@H](CO)C(C)C)cc1N(C)C,-94.5
19,CN1CCN(Cc2cn3c(n2)CN(C2CCOCC2)CC3)CC1,20.01
20,O=C(CCn1cccn1)NCCOc1cccc(Cl)c1,8.78
21,CCc1cn[nH]c1C1CCCN(C(=O)c2cnc(NC(C)C)nc2)C1 (stereo not drawn),56.49
22,Cn1ccc2ccnc(CC3CN(C(=O)c4cscn4)C3)c21,52.82
23,CCc1ccc(C(=O)N2CCN(CCO)CC2)o1,31.7
24,NC(=O)c1cccc(CN2CCc3c(ncn3C3CC3)C2)c1,11.95
25,CC(NC(=O)COc1nc(C(C)(C)C)no1)c1ccco1 (stereo not drawn),1.22
26,CS(=O)(=O)N1C[C@@H]2C[C@H](C(=O)N3CCOCC3)[C@H](C1)O2,54.01
27,CC(C)[C@H]1CN(CCCO)C[C@@H]1NC(=O)CCS(C)(=O)=O,25.9

row,SMILES,INHIBITION [%]
1,CCN(Cc1ccoc1)C(=O)C1CN(C(=O)OC(C)(C)C)C1,52.03
2,Cc1cc(C2CCC2)nc(NCC(C)(C)N2CCCC2)n1,7.85
3,CCC(=O)Nc1cccc(OCC(=O)N(C)Cc2ccon2)c1,19.91
4,Cc1nc(CN(C)C2CCCN(c3ccccc3)C2)no1 (stereo not drawn),74.35
5,COC(=O)c1cccc(S(=O)(=O)NC(=O)CC2CCCC2)c1,-30.66
6,CCCN(Cc1ccccc1O)S(=O)(=O)C(C)CC (stereo not drawn),17.48
7,CN1CCC(N(C)C[C@H]2CC[C@@H](Cc3ccc4occc4c3)O2)CC1,-10.59
8,CSCC(=O)N1CCOC(c2nc(C(C)(C)C)n[nH]2)C1 (stereo not drawn),-17.77
9,COc1c(C2CCCN2C(=O)c2cc(C)on2)c(C)nn1C (stereo not drawn),51.94
10,COc1c(CNC2CCc3cc(F)ccc32)c(C(C)C)nn1C (stereo not drawn),-52.77
11,Cc1ccnc(NC(=O)c2ccc(Br)o2)c1,62.51
12,Cc1nnc(N2CC[C@H]3C[C@@H](C(=O)NC4CCCC4)O[C@H]3C2)s1,-21.74
13,Cc1ccc(CN2CC[C@H](O)[C@@H](n3ccc(=O)[nH]c3=O)CC2)cc1,29.89
14,Cc1cc(C(=O)N2CCN(C(=O)CCC3CCCCC3)CC2)n(C)n1,74.44
15,COc1cccc(-c2ncc(CN3C[C@H]4CC[C@@H](C3)N(C)C4=O)s2)c1,38.87
16,CNC(=O)c1cccnc1NCCOc1ccccc1,-1.89
17,NC(=O)c1ccc2c(c1)nc1n2CCN(Cc2cccnc2)C1,8.41
18,O=C(NCc1ncc(-c2ccccc2)o1)NC1CCC(O)CC1 (stereo not drawn),13.58
19,Cc1nn(-c2ccccc2)c2c1c(C(F)F)cc(=O)n2CC(=O)O,13.39
20,CCc1nc(CN2CCCC(N(C)CCc3cccs3)C2)no1 (stereo not drawn),-14.04
21,O=C(NCCCN1CCOCC1)c1cc(-c2ccccc2)[nH]n1,-55.91
22,Cc1ccc(NC(=O)C2CSCN2C(=O)c2cnccn2)cc1C (stereo not drawn),54.2
23,Cc1cc(C(=O)N2C[C@@H]3COC[C@]3(CN(C)C)C2)c(C)o1,39.57
24,Cc1cc(F)ccc1NS(=O)(=O)c1cc2c(c(C(=O)O)c1)OCCO2,-1.02
25,Cn1cnc2c1CCN(Cc1csc(-c3ccccc3)n1)C2,6.3
26,CCN1CC[C@@]2(C(=O)N3CCOCC3)CCN(S(=O)(=O)CC)CC[C@@H]12,46.32
